rCAG binder – molecules binding r(CAG) RNA repeats | r(CAG) RNA repeat, TO-PRO-1 dye displacement fluorescence | inhibition, % at 3 µM | hit rate 1.3% among 370,000;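 active means inhibition above the plate cutoff, the mean of all test compounds on that plate plus 3 SD, cut at about 35% in these data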;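 further: 0% = DMSO alone and 100% = 100 µM mitoxantrone as full dye displacement; higher means more dye released from RNA so lower well fluorescence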
aDG glyco act – increases alpha dystroglycan glycosylation; Pro5-aDG cells, alpha-DG glycosylation AlphaScreen (IIH6); 0% Pro5, 100% B10-LARGE cell signal; activation, % at 10 µM; hit rate 0.22% among 360,000;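 active means activation of at least 8% versus controls, or a plate z-score of at least 8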;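 further: Pro5 are CHO cells carrying HIG-tagged alpha-DG that lacks glycosylation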
A3A deaminase – human APOBEC3A DNA deaminase inhibition | P31941 | recombinant A3A, FAM/TAMRA ssDNA deamination fluorescence | inhibition, % at 20 µM | hit rate 0.41% among 330,000 | AID 493011;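 active means at least 40% inhibition at 20 µM here, with at most 30% in a related deaminase screen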;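 further: plate controls were A3A with DMSO for no effect and wells lacking A3A enzyme for full effect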
ALR inh – inhibitors of human sulfhydryl oxidase ALR. purified ALR, DTT oxidation, H2O2 HRP-luminol luminescence. inhibition, % (no concentration beside the values). hit rate 3.8% among 290,000. AID 485317;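 active means mean replicate inhibition above about 79%, with every replicate also reaching it, limit read from the data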
PHOSPHO1 inh – inhibitors of human PHOSPHO1 phosphatase. inhibition, % at 13.3 µM. hit rate 1.1% among 290,000. recombinant PHOSPHO1, absorbance phosphatase assay. Q8TCT1. AID 1565; in the data active means inhibition above about 60%
Target sequence (Q8TCT1 whole entry, looked up): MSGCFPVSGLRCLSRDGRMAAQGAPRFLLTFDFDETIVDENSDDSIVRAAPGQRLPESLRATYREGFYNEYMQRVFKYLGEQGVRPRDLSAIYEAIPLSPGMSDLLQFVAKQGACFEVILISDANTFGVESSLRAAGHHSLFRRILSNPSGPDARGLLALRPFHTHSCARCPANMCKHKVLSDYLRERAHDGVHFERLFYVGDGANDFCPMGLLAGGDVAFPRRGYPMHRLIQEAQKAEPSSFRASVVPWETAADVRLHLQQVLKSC
A3G deaminase – blocks human APOBEC3G single-stranded DNA deamination; inhibition, % at 20 µM; recombinant A3G, ssDNA deamination FAM/TAMRA fluorescence; hit rate 0.28% among 330,000;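 active means inhibition of at least 40% at 20 µM, with no more than 30% in the related APOBEC3A deaminase screen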;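 further: plate controls were DMSO wells with A3G for no effect and wells lacking A3G enzyme for full effect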
Target sequence (Q9HC16 whole entry, looked up): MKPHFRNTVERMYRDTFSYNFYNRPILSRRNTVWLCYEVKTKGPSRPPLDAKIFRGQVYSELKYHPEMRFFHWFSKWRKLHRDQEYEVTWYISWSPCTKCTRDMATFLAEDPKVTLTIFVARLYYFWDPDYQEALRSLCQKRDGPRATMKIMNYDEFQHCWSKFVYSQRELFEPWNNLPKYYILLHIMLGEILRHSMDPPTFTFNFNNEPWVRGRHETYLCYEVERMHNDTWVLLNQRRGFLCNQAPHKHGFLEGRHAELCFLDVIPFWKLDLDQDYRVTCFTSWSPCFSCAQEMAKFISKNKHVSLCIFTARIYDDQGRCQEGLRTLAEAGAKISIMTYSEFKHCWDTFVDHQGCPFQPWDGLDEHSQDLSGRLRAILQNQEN
A3A conf – APOBEC3A (human) deaminase inhibition, confirmed; shares compounds with A3A deaminase; recombinant A3A, ssDNA deaminase UDG fluorescence assay; inhibition, % at 20 µM; hit rate 63% among 1,400; AID 493151;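 active means inhibition reaching a set limit, 80% of the first screen's cutoff, at 20 µM in any replicate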;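 further: plate controls were DMSO wells with A3A for no effect and wells lacking A3A enzyme for full effect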
UDG A3A counter – UDG inhibition in APOBEC3A counter-screen; shares compounds with A3A deaminase; UDG counterscreen, FAM/TAMRA uracil oligo fluorescence; inhibition, % at 20 µM; 1,000 tested, under 10 active; AID 504714; call rule not given here
Active calls of the source: *; nt = no result given; + = active, no number. Most compounds without a hit are left out; they make up all but 5.4% or so of the library.

SMILES	rCAG binder	aDG glyco act	A3A deaminase	ALR inh	PHOSPHO1 inh	A3G deaminase	A3A conf	UDG A3A counter
N#CCC[C@@H]1CC[C@]2(CCCN(Cc3ccc(Br)cc3)C2)O1	2	nt	nt	nt	nt	nt	nt	nt
O=C(Nc1cccc(Cl)c1)c1nc[nH]c1C(=O)Nc1ccccc1F	5	0	nt	nt	nt	nt	nt	nt
Cn1c(Cc2ccccc2)nnc1SCCC(=O)Nc1ccccc1	-7	0	69*	nt	-17	16	74*	-4
CN(CC(=O)Nc1cccc(F)c1)C(=O)c1ccc2c(c1)OCCO2	-5	0	40*	3	nt	4	2	nt
O=C(CCNC(=O)c1ccccc1Cl)N/N=C\c1ccc(O)cc1	1	0	-2	nt	-1	-8	nt	nt
C[N+]1(CC2COC3(CCCCC3)O2)CCCCC1 (configuration not stated)	0	0	68*	-4	13	25	74*	-3
Cc1ccc([C@H]2C[C@@H](O)[C@H](n3cc(-c4ccc(F)cc4)nn3)CN2C(=O)C2CCCCC2)cc1	6	0	nt	nt	nt	nt	nt	nt
COc1ccc(-c2cc3ccccc3n2CC(O)CN2CCN(CCO)CC2)cc1 (configuration not stated)	1	0	-4	96*	11	-9	nt	nt
Fc1cccc2sc(Nc3nc4cc5c(cc4s3)OCCO5)nc12	11	0	5	0	-4	-5	nt	nt
COC(=O)c1cc2c(c3c4ccccc4n(S(=O)(=O)c4ccccc4)c13)C(=O)N(Cc1ccc(C(F)(F)F)cc1)C2	10	nt	nt	nt	nt	nt	nt	nt
CCSC1=NC(=O)/C(=C2/C=Cc3ccccc3N2CC)S1	-1	0	40*	25	-29	21	18	nt
O=C(Nc1ccc(S(=O)(=O)Nc2nccs2)cc1)c1ccc(F)cc1	8	0	-4	-5	15	-6	nt	nt
Cc1noc(NS(=O)(=O)c2ccc(NC(=O)C(C)(C)C)cc2)c1C	2	0	-5	0	37	-8	nt	nt
Cc1ccc(S(=O)(=O)N/N=C\c2cn(-c3ccccc3)nc2-c2ccccc2)cc1	23	0	1	3	45	-1	nt	nt
CC(C)c1ccc(/C=c2\sc3n(c2=O)C(N)=C(C#N)C(c2ccc(C(C)C)cc2)C=3C(N)=O)cc1 (configuration not stated)	8	0	nt	nt	nt	nt	nt	nt
CC(C[N+](C)(C)C)OC(=O)C1(c2ccccc2)CCCC1 (configuration not stated)	-3	0	44*	-3	-25	14	66*	-3
CN(C(=O)COC(=O)c1ccc2c(c1)OCO2)C1CCCCC1	0	0	-2	-6	nt	-4	nt	nt
CCC(C)CNC(=O)CSc1nnc(-c2cccnc2)n1C1CCCCC1 (configuration not stated)	0	nt	nt	nt	nt	nt	nt	nt
N#C/C(=C/c1cccn1-c1cccc(C(=O)O)c1)c1ccc(Cl)cc1	34	1	70*	35	16	20	65*	nt
N#Cc1ccc(NC(=S)Nc2ccccc2)cc1	-2	0	44*	21	13	0	-7	-4
COCCCN1C(=O)[C@H](CC(=O)NCc2ccc(OC)c(OC)c2)[C@]2(C(=O)OC)CCCCC=C12	2	nt	nt	nt	nt	nt	nt	nt
O=C(Cn1c(Cn2c(-c3cnccn3)nc3ccccc32)nc2ccccc21)c1ccc(OC(F)(F)F)cc1	2	0	nt	nt	nt	nt	nt	nt
CC(=O)c1ccccc1NS(=O)(=O)c1cccc2nsnc12	2	0	41*	-11	20	8	29*	2
C[C@]12Cc3ccccc3C1CC1=N[C@@H](c3ccc(C(F)(F)F)cc3)O[C@@]13C[C@@H]2C(=O)N3Cc1ccncc1 (some centres not stated)	1	nt	nt	nt	nt	nt	nt	nt
O=C(Nc1ccc(-c2cn3ccsc3n2)cc1)C1CC1	7	0	77*	8	88*	-2	10	-1
SMILES	rCAG binder	aDG glyco act	A3A deaminase	ALR inh	PHOSPHO1 inh	A3G deaminase	A3A conf	UDG A3A counter
O=P(COCCOCCOCP(=O)(c1ccccc1)c1ccccc1)(c1ccccc1)c1ccccc1	-3	0	-2	0	37	-2	nt	nt
CC(=O)N1CCN(CC(=O)c2ccc(Br)cc2)CC1	2	0	-1	nt	-12	-6	nt	nt
C[N+]1(C2CCC3CCCC2C3O)CCCCC1 (configuration not stated)	-1	0	65*	-2	-1	21	68*	4
CCCN(CCC)C1=CC(=[N+]2CCCC2)CC(C)(C)C1	-1	0	60*	-4	-3	27	31	nt
CCN1CCN(C(CCc2ccccc2)C(=O)NC2CCCCC2)CC1 (configuration not stated)	-2	0	nt	nt	nt	nt	nt	nt
CC1=NOC(=O)/C1=C\c1ccc(-c2ccc(Br)cc2C(=O)O)o1	7	0	53*	89*	-67	16	+	5
Nc1ccccc1C#Cc1ccccc1	6	0	-2	5	33	-5	nt	nt
Cc1ccc(/C=C2/SC(=Nc3ccc(F)cc3)NC2=O)s1	4	0	51*	1	-25	17	63*	-2
Cc1cc(C(=O)CSc2nc3ccccc3[nH]2)c(C)n1C	3	0	0	nt	51	-5	nt	nt
O=C(C(=O)N1CCC(CNS(=O)(=O)c2ccc(OC(F)(F)F)cc2)CC1)c1cc2ccccc2o1	5	nt	nt	nt	nt	nt	nt	nt
Nc1nc(SCC(=O)N2CCCC2)[nH]c(=O)c1NC(=O)c1ccco1	1	0	-4	nt	38	-9	nt	nt
CNC(=O)NNC(=O)c1csc(-c2ccc(C(F)(F)F)cc2Cl)n1	-7	0	-4	13	27	3	nt	nt
CCc1nn(CCCC(=O)NC2CCCCC2C)c(=O)c2cc3occc3n12 (configuration not stated)	-1	0	nt	nt	nt	nt	nt	nt
COc1ccc(CN(C(=O)c2ccco2)C2CCS(=O)(=O)C2)cc1 (configuration not stated)	-2	0	72*	1	46	-8	-6	2
Clc1ccc(Sc2oc(/C=N/n3cnnc3)cc2Br)cc1	0	0	43*	-12	84*	25	72*	-4
Cc1ccc(C)c(NC(=O)c2cc[n+](C)cc2)c1	-1	0	79*	0	14	9	69*	-2
Cc1[nH]n(-c2cccc(Cl)c2)c(=O)c1C=NCc1ccco1	1	0	44*	4	29	6	3	nt
CCn1c(SCC(=O)NN=Cc2cc(OC)ccc2OC)nnc1-c1ccc(OC)cc1	0	nt	nt	nt	nt	nt	nt	nt
CCOC(=O)C1=C(C)N=C2SC(C(=O)OC)=CC(=O)N2C1c1ccc(F)cc1 (configuration not stated)	31	0	54*	-2	50	-9	-1	-3
c1coc(-c2nn3c(-c4ccco4)nnc3s2)c1	1	0	20	6	84*	10	nt	nt
COC(=O)N/N=C(C)\C=C\c1ccco1	1	0	49*	-4	-12	0	2	nt
O=C(Cc1cccc(NC(=O)C2CCCN(C(=O)C3CCCC3)C2)c1)Nc1cccc(C(=O)N2CCCCC2)c1 (configuration not stated)	5	0	nt	nt	nt	nt	nt	nt

Screening data deposited in PubChem BioAssay by several laboratories.
